Here are results for twelve compounds from PubChem BioAssay.

In general, viability refers to a read-out of living cells in per cent, often relative to untreated cells. Broadly, the inhibition is the change of the read-out against control, counted positive when it falls.

“And” between values parts separate entries of the source, which are not always exact repeats. Equal entries are not always repeated. The source made the active and inactive calls. Rule as the data show it, unless noted: active = parasite load remaining mostly below about 12% (no sharp cut-off); inactive = mostly above about 10%.

A short description of test [1]: liver-stage malaria parasite growth inhibition, primary screen, cell-based, HepG2, luciferase luminescence, HepG2 viability (AID 624349).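 Also: 100% = mean of DMSO negative control wells on the same plate.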 The note with it: P. berghei liver stage in HepG2, luciferase luminescence, concentration not given here; parasite load remaining: stronger effect = lower value; viability: measured here: HepG2 viability without parasites.
Test [2] in a line: stimulators of nuclear beta-catenin in C2C12, primary screen, imaging, WNT3A-conditioned medium, mouse C2C12, NPC library (AID 1117326; in the data active = nuclear beta-catenin stimulation mostly above about 4.2%, no sharp cut-off; inactive = mostly below about 10%). The note with it: stronger effect = higher value.
Test [3] in a line: stimulators of insulin release from INS-1E, primary screen, cell-based, 5 mM glucose, NPC library (AID 1117329;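 active = compound raises insulin release from rat beta cells at 5 mM glucose, no numeric limit stated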). The note with it: rat INS-1E insulin secretion, at 10 µM, stronger effect = higher value.
Test [4] can be described thus: growth inhibition of GSK3B-pretreated HCT116 cells – cell-based, CellTiter-Glo, 0.2 to 20 µM (AID 1117336;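 active = compounds lowering colon cancer cell viability after pretreatment blocking the GSK3B kinase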). The following applies: HCT116 viability after GSK3B inhibitor, at 20 µM, stronger effect = higher value. A general note: ATP-based viability assays read luminescence as a measure of living cells.
The nature of test [5]: inhibition of endothelial tube formation, primary screen, imaging, VEGF stimulated, CD31 staining, tube area, NPC library (AID 1117340;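 active = compound that reduces growth-factor-driven endothelial tube area in a mixed cell culture, no cutoff stated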). The note with it: VEGF-stimulated ADSC/ECFC co-culture, at 10 µM, stronger effect = higher value.
Test [6] can be described thus: glucagon-like peptide 1 release enhancers, primary assay, NCI-H716 cell line, NPC library (AID 1117341;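 active = compound raises GLP1 secretion from the human gut endocrine cells, with no numeric limit stated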). The note with it: NCI-H716 cells, at 10 µM, stronger effect = higher value.
Test [7] in a line: HCT116 colon cancer cell growth inhibition, primary screen, CellTiter-Glo luminescence, NPC library (AID 1117342;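 active = compounds that lower survival of HCT116 colon cancer cells in the luminescence readout, no numeric limit stated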). The note with it: at 20 µM (top of the series).
Test [8] can be described thus: CellTiter-Glo luminescent readout of SW480 viability loss, NPC library primary (AID 1117343;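 active = compounds that lower viability of the colon cancer cells in the luminescence readout, with no numeric limit stated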). The following applies: CellTiter-Glo luminescence; at 20 µM (top of the series).
Test [9] is described as follows: decreased DLD-1 cellular survival, CellTiter-Glo luminescent readout, NPC compound collection, primary HTS (AID 1117346;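 active = compounds that lower survival of DLD-1 colon cancer cells in the luminescence readout, no cutoff given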). The following applies: DLD-1 viability, CellTiter-Glo luminescence; at 20 µM (top of the series).
The target in test [10] is 6-phosphogluconate dehydrogenase, decarboxylating (Homo sapiens) (UniProt P52209). Put plainly: 6PGD enzyme inhibitors, primary screen, biochemical, human, recombinant enzyme, NADPH absorbance (AID 1159550;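 active = at least 20% inhibition of 6-phosphogluconate dehydrogenase activity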). The note with it: recombinant 6PGD, NADPH absorbance 341 nm; at 10 µM; stronger effect = higher value.
6-phosphogluconate dehydrogenase, decarboxylating (Homo sapiens), sequence (P52209 whole entry, looked up): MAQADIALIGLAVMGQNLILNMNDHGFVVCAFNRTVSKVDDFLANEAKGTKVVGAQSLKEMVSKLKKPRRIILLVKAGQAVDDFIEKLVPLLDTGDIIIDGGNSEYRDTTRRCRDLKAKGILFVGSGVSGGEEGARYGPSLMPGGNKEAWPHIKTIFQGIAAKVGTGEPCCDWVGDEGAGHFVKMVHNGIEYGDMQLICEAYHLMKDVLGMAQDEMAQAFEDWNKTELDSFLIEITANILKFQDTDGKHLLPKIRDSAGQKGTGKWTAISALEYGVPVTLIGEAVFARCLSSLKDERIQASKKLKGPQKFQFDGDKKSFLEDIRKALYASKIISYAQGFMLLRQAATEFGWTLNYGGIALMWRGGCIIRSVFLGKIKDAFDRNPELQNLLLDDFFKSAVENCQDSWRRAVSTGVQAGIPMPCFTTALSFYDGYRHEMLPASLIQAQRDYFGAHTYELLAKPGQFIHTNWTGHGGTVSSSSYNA

For `Cc1cc(C(C)(C)C)c(O)c(C(C)(C)C)c1`, in test [1], the parasite load remaining is 72.6% (inactive). Moreover, the viability in test [1] was determined as 95.9%. The nuclear beta-catenin stimulation is 1.4% (inactive) in [2] (at 10 µM) and 0.1% in test [2] (stimulation, at 2 µM). Moreover, in [3], the insulin secretion stimulation is -0.6% (inactive). The viability decrease in test [4] is -7.15% (inactive). Further, the tube area decrease in test [5] was -2.9% (inactive). For the same compound, the GLP1 secretion stimulation in test [6] was 14.2% (inactive). Besides, the inhibition of viability in test [7] is 10.4% (inactive). The viability decrease (inhibition) in test [8] was 3.9% (inactive); in [9], -5.5% (inactive). Also, in test [10], the inhibition is 14.6% (inactive).
For the compound `COc1cc2c3cc1Oc1cc(ccc1O)C[C@@H]1c4c(cc(OC)c(O)c4Oc4ccc(cc4)C[C@@H]3N(C)CC2)CC[N+]1(C)C`, the parasite load remaining in test [1] is 55.9% (inactive) and 65.3% (inactive). Moreover, in test [1], the viability is 118% and 192%. Besides, the nuclear beta-catenin stimulation was 3.1% (inactive) in [2] (at 10 µM) and -0.1% in [2] (stimulation, at 2 µM). In addition, in test [3], the insulin secretion stimulation is -0.3% (inactive). Also, the viability decrease in [4] is -3% (inactive). Moreover, the tube area decrease in test [5] is 13.9% (inactive). The GLP1 secretion stimulation in [6] was -1.7% (inactive). Also, in test [7], the inhibition of viability was -1.93% (inactive). Also, the viability decrease (inhibition) was 5.3% (inactive) in test [8] and -2.9% (inactive) in test [9]. The inhibition in test [10] is 0.384% (inactive).
For `COc1ccc(C2C(=O)c3ccccc3C2=O)cc1`, in test [1], the parasite load remaining was 126% (inactive) and 58.9% (inactive). Besides, in [1], the viability was 68.9% and 89%. The nuclear beta-catenin stimulation in [2] (at 10 µM) was 1.8% (inactive); in test [2] (stimulation, at 2 µM) it was 1.4%. Further, the insulin secretion stimulation in [3] was 0.7% (inactive). For the same compound, the viability decrease in test [4] is 48.4% (inactive). Moreover, in test [5], the tube area decrease was -33.4% (inactive). For the same compound, the GLP1 secretion stimulation in test [6] is -6% (inactive). Moreover, in test [7], the inhibition of viability is 35.2% (inactive). The viability decrease (inhibition) is 22.1% (inactive) in test [8] and 11% (inactive) in [9]. The inhibition in test [10] was -16% (inactive).
Regarding `Cc1c(C(N)=O)cc([N+](=O)[O-])cc1[N+](=O)[O-]`, the parasite load remaining in test [1] was 143% (inactive). The viability in test [1] was found to be 90.9%. In addition, the nuclear beta-catenin stimulation in [2] (at 10 µM) is -0.3% (inactive); in [2] (stimulation, at 2 µM), -0.9%. For the same compound, in [3], the insulin secretion stimulation was -3.2% (inactive). Also, the viability decrease in test [4] was 13.7% (inactive). The tube area decrease in test [5] was -5.4% (inactive). For the same compound, the GLP1 secretion stimulation in test [6] was 2.8% (inactive). Further, the inhibition of viability in test [7] was -20% (inactive). For the same compound, the viability decrease (inhibition) in [8] is 34% (inactive); in test [9], 19.3% (inactive). In addition, the inhibition in test [10] is -17.5% (inactive).
Regarding `Cc1c(NC(=O)c2cccnc2)c(=O)n(-c2ccccc2)n1C`, the parasite load remaining in test [1] is 43.9% (inactive) and 167% (inactive) and 109% (inactive). For the same compound, the viability in test [1] was 47% and 88.9% and 92.6%. The nuclear beta-catenin stimulation in [2] (at 10 µM) is -1.7% (inactive); in [2] (stimulation, at 2 µM), 1.7%. The insulin secretion stimulation in [3] is -1% (inactive). In test [4], the viability decrease was -14.1% (inactive). For the same compound, the tube area decrease in [5] is 7.1% (inactive). Further, in [6], the GLP1 secretion stimulation was -0.1% (inactive). Further, in [7], the inhibition of viability is -4.77% (inactive). The viability decrease (inhibition) is 18.1% (inactive) in test [8] and -19.7% (inactive) in test [9]. For the same compound, the inhibition in test [10] was -15.8% (inactive).
Take `O=C(O)c1cc(O)c(O)c(O)c1`: the parasite load remaining in [1] was 50.3% (inactive). For the same compound, the viability in test [1] was found to be 100%. For the same compound, the nuclear beta-catenin stimulation is 1% (inactive) in test [2] (at 10 µM) and -0.2% in test [2] (stimulation, at 2 µM). Also, in test [3], the insulin secretion stimulation is -0.6% (inactive). Further, in test [4], the viability decrease is 44.8% (inactive). Further, the tube area decrease in test [5] is -2.4% (inactive). Also, the GLP1 secretion stimulation in test [6] was 5.1% (inactive). Besides, in test [7], the inhibition of viability was 1.3% (inactive). For the same compound, the viability decrease (inhibition) in test [8] is 36.1% (inactive); in test [9], 39.5% (inactive). Besides, the inhibition in test [10] was 3.08% (inactive).
With `NS(=O)(=O)c1cc2c(cc1Cl)NC(CSCc1ccccc1)=NS2(=O)=O`, the parasite load remaining in [1] is 72.5% (inactive) and 98.3% (inactive) and 56.3% (inactive). In test [1], the viability is 97% and 76.2% and 98.6%. The nuclear beta-catenin stimulation in [2] (at 10 µM) was -0.6% (inactive); in test [2] (stimulation, at 2 µM) it was 0.7%. In addition, the insulin secretion stimulation in [3] is 0% (inactive). Also, the viability decrease in [4] is -14.2% (inactive). Besides, the tube area decrease in test [5] is 5% (inactive). Besides, the GLP1 secretion stimulation in test [6] is 0.4% (inactive). Besides, the inhibition of viability in [7] was -3.3% (inactive). For the same compound, the viability decrease (inhibition) is 0.9% (inactive) in test [8] and -17.1% (inactive) in [9]. For the same compound, the inhibition in test [10] was -3.14% (inactive).
Regarding `Nc1ccc(S(=O)(=O)Nc2cnc3ccccc3n2)cc1`, the parasite load remaining in test [1] is 113% (inactive) and 43.6% (inactive). The viability in [1] is 98.9% and 97%. For the same compound, the nuclear beta-catenin stimulation in test [2] (at 10 µM) was -0.3% (inactive); in [2] (stimulation, at 2 µM), 0.7%. Also, in test [3], the insulin secretion stimulation is 1.2% (inactive). For the same compound, the viability decrease in [4] was 21% (inactive). In test [5], the tube area decrease was -18.5% (inactive). In test [6], the GLP1 secretion stimulation is 4.1% (inactive). Further, the inhibition of viability in test [7] is 0.93% (inactive). Further, the viability decrease (inhibition) is -1% (inactive) in [8] and -9.7% (inactive) in test [9]. In test [10], the inhibition is 10.4% (inactive).
In the case of `COc1cccc(OC)c1C(=O)N[C@@H]1C(=O)N2[C@@H]1SC(C)(C)[C@@H]2C(=O)O`, in test [1], the parasite load remaining was 72.2% (inactive) and 53.5% (inactive). Also, in [1], the viability was 72.9% and 91.1%. Besides, the nuclear beta-catenin stimulation in [2] (at 10 µM) is -0.9% (inactive); in [2] (stimulation, at 2 µM), -1.1%. Further, the insulin secretion stimulation in test [3] is 0.6% (inactive). For the same compound, the viability decrease in test [4] was -3.9% (inactive). Also, the tube area decrease in test [5] is -4.7% (inactive). In addition, the GLP1 secretion stimulation in [6] was -0.3% (inactive). For the same compound, the inhibition of viability in [7] is -7% (inactive). The viability decrease (inhibition) is 17.4% (inactive) in test [8] and -4.8% (inactive) in [9]. For the same compound, in test [10], the inhibition is 17.4% (inactive).
As to `O=C(O)c1cc(=O)c2ccccc2o1`, the parasite load remaining in test [1] was 136% (inactive). Also, in test [1], the viability worked out at 95.8%. Besides, the nuclear beta-catenin stimulation in test [2] (at 10 µM) was -0.2% (inactive); in [2] (stimulation, at 2 µM) it was 0.2%. For the same compound, the insulin secretion stimulation in test [3] was -2.1% (inactive). Besides, in test [4], the viability decrease is -1.35% (inactive). The tube area decrease in test [5] was -2.1% (inactive). For the same compound, in test [6], the GLP1 secretion stimulation was 3.7% (inactive). For the same compound, the inhibition of viability in test [7] was -9.2% (inactive). The viability decrease (inhibition) in [8] is 6.8% (inactive); in [9] it was 1.75% (inactive). For the same compound, the inhibition in [10] was -2.11% (inactive).
Turning to `CCOC(N)=O`, the parasite load remaining in test [1] is 148% (inactive) and 51.2% (inactive). In addition, the viability in test [1] was 85% and 96.6%. In addition, the nuclear beta-catenin stimulation in test [2] (at 10 µM) was 2.6% (inactive); in test [2] (stimulation, at 2 µM), 7.1%. Further, in test [3], the insulin secretion stimulation is 0.8% (inactive). Also, the viability decrease in test [4] is -12.6% (inactive). In test [5], the tube area decrease is 14.2% (inactive). Besides, in test [6], the GLP1 secretion stimulation was -2.3% (inactive). Moreover, the inhibition of viability in [7] was 3.77% (inactive). The figures for the viability decrease (inhibition) in test [8] and in [9] were 5.1% (inactive) and -11.6% (inactive), respectively. Further, the inhibition in test [10] is -22.6% (inactive).
Take `O=C(Cn1ccnc1[N+](=O)[O-])NCCO`: the parasite load remaining in [1] is 107% (inactive) and 46.8% (inactive). Moreover, the viability in [1] was 103% and 102%. Besides, the nuclear beta-catenin stimulation in [2] (at 10 µM) is -1.8% (inactive); in test [2] (stimulation, at 2 µM) it was 0.3%. Moreover, in [3], the insulin secretion stimulation is 2.3% (inactive). Also, the viability decrease in test [4] was -1.8% (inactive). Moreover, the tube area decrease in test [5] is 2.6% (inactive). Further, the GLP1 secretion stimulation in test [6] is -2.9% (inactive). Besides, the inhibition of viability in [7] was 19.2% (inactive). For the same compound, the figures for the viability decrease (inhibition) in test [8] and in test [9] were 6.3% (inactive) and -0.6% (inactive), respectively. Further, the inhibition in test [10] was -6.85% (inactive).
